# Assay: binders of probe aFST on microarray, primary screen, stem cell growth factor project, biochemical, small-molecule microarray, fluorescence 635/667 (AID 1086);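 also: score merges 667 nm fluorescence with signal-to-noise of each printed compound spot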
# Details: higher = more signal
row,Structure (SMILES),composite z-score
1,COCCOC(=O)N1C(=O)[C@@]2(c3cc(C#CCNC(N)=O)ccc31)[C@H](C(=O)NC[C@H](O)c1ccccc1)[C@H]1C(=O)O[C@H](c3ccccc3)[C@H](c3ccccc3)N1[C@@H]2c1ccc(OCCO)cc1,0.538
2,COC(=O)[C@@]1(Cc2ccc(F)cc2)[C@H]2c3cc(C(=O)N(C)C)n(CCn4cc([N+](=O)[O-])nc4C)c3C[C@H]2CN1C(=O)c1ccccc1,0.593
3,CN(C)CCCCNC(=O)[C@H]1C[C@H]2C(=O)N[C@@H](Cc3ccccc3)C(=O)N2[C@H]1c1cccc(OCCO)c1,-0.549
4,CCCCN1CC=CC23O[C@@H]4/C=C\CCC(C)OC(=O)C4[C@H]2C(=O)N(C(C)CO)[C@@H]3C1=O (stereo partly specified),-0.536
5,CCCCC(=C=CC[C@@H](O)c1cccc(OCCO)c1)CCO,0.0204
6,CN1C=C(C(=O)OCCS(C)(=O)=O)C(C(=O)OCCS(C)(=O)=O)=CC(CCCO)=CC1c1ccc(CN2CCCC2)cc1 (stereo unspecified),1.65
7,C#CCN(C/C=C/c1ccccc1)[C@H](CO[Si](C)(C)C(C)(C)C)c1ccccc1,-0.363
8,O=C1O[C@H](c2ccccc2)[C@H](c2ccccc2)N2[C@H]1[C@@H](C(=O)N1CCN(c3ncccn3)CC1)[C@]1(C(=O)Nc3ccccc31)[C@H]2c1ccc(O)cc1,0.3
9,[N-]=[N+]=NCc1ccccc1[C@@H]1OC(c2ccc(OCCCO)cc2)=N[C@]1(Cc1ccccc1)C(=O)NCc1ccccc1,0.846
10,C=CCOC(=O)[C@H]1[C@@H]2C(=O)O[C@@H](c3ccccc3)[C@@H](c3ccccc3)N2[C@@H](c2ccc(OCCOC(=O)[C@@H]3C[C@@H]4C(=O)N[C@@H](CC(C)C)C(=O)N4[C@@H]3c3ccc(O)cc3)cc2)[C@]12C(=O)Nc1ccc(I)cc12,-0.0054
11,CC(C)CNC(=O)[C@@]1(C)c2ccccc2C(=O)N(Cc2cc(F)cc(C(F)(F)F)c2)[C@H]1c1ccc(CO)cc1,0.0289
12,NCCCC[C@@H]1NC(=O)[C@H]2C[C@@H](C(=O)O)[C@@H](c3cccc(OCCO)c3)N2C1=O,2.16
13,CC(C)C[C@@H]1NC(=O)[C@H]2C[C@@H](C(=O)NCCCCCNC(=O)CS)[C@@H](c3ccc(O)cc3)N2C1=O,0.0724
14,CO[C@H]1O[C@H](CO)[C@@H](OC(=O)Nc2ccccc2)[C@@H]2OC(=O)[C@H](Cc3ccccc3)C/C=C/C[C@@H](Cc3ccccc3)C(=O)O[C@@H]12,0.654
15,CC(C)CNC(=O)[C@@H]1c2ccccc2C(=O)N(Cc2ccccc2Cl)[C@H]1c1ccc(CO)cc1,-0.295
16,CCc1cccc(NC(=O)O[C@H]2[C@H](OC(=O)Nc3ccc4c(c3)OCO4)[C@H](OC(=O)Nc3ccc4c(c3)OCO4)[C@@H](OC)O[C@@H]2CO)c1,0.318
17,CCN(CC)c1ccc(N2CC=CC34O[C@@H]5C=CCOC(=O)[C@@H]5[C@H]3C(=O)N(CCCO)[C@@H]4C2=O)cc1 (stereo partly specified),-0.504
18,C=C(CCCC)/C(=C/C[C@H](OC(C)=O)c1cccc(OCCO)c1)c1cc(C(=O)OC)ccc1OC,-0.221
19,C=C(COC)/C(=C/C[C@H](OC(=O)c1ccncc1)c1ccc(OCCO)cc1)c1cc(C(=O)OC)ccc1OC,1.42
20,NC(=O)NCC#Cc1ccc2c(c1)[C@]1(C(=O)N2)[C@H](C(=O)Nc2nc3ccccc3s2)[C@H]2C(=O)O[C@H](c3ccccc3)[C@H](c3ccccc3)N2[C@@H]1c1ccc(OCCO)cc1,0.99
21,C=CCNC(=O)[C@H]1[C@@H]2C(=O)O[C@@H](c3ccccc3)[C@@H](c3ccccc3)N2[C@@H](c2ccc(O)cc2)[C@]12C(=O)Nc1ccc(C#CC3=CCCCC3)cc12,-0.166
22,C=CCC(OC(C)=O)[C@@H]1[C@@H](N(Cc2cccc3ccccc23)C(=O)c2ccc(-c3ccccc3)cc2)c2cc(OCCCO)ccc2N1C(=O)c1ccc2ccccc2n1 (stereo partly specified),0.386
23,O=C1c2ccccc2[C@](Cc2ccccc2I)(C(=O)O)[C@H](c2ccc(CO)cc2)N1Cc1ccccc1,-0.0119
24,CC(C)[C@@H](C(=O)O)n1cc(-c2ccccc2)nn1,0.874
25,C/C=C/CN(C(=O)C#Cc1ccccc1)[C@H](CO[Si](C)(C)C(C)(C)C)c1ccccc1,-0.967
26,COCCOC(=O)N1C(=O)[C@@]2(c3cc(C#CCCO)ccc31)[C@H](c1ccc(O)cc1)N1[C@H](c3ccccc3)[C@H](c3ccccc3)OC(=O)[C@H]1[C@@H]2C(=O)N1CCc2cc(OC)c(OC)cc2C1,0.411
